# In PubChem BioAssay AID1030 (National Center for Advancing Translational Sciences (NCATS), 2008):
# Values joined by “and” are separate entries in the source; they are usually repeats but may differ in a detail not shown here. Equal values may be shown once. Screen size: about 220,000 compounds; about 16,000 (7.3%) were called active. Not shown: some 25% with an inconclusive outcome. Calls come from the whole dose curve; as a rule, active = well fitted inhibition curve with a large enough effect (not every such curve was filed as active); inconclusive = small, poorly fitted or top-dose-only effect, or another doubt; inactive = no such curve, though single readings can be large or run the other way. The sample as a whole holds a higher share of actives than the screen did. Some structures have more than one record in an assay (separate samples or runs), and their calls can disagree.
# Molecular target: Aldehyde dehydrogenase 1A1 (Homo sapiens) (UniProt P00352)
# Assay: qHTS Assay for Inhibitors of Aldehyde Dehydrogenase 1 (ALDH1A1);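 for activity, negative = inhibition: plate controls were no enzyme wells and a reference inhibitor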
# Settings: Purified ALDH1A1, NADH fluorescence, propionaldehyde substrate; series mostly up to 75.3 µM; activity, negative = inhibition: at the top concentration
# Potency is the fitted concentration of half-maximal effect.
# Chain of Aldehyde dehydrogenase 1A1 (Homo sapiens) (P00352 whole entry, looked up): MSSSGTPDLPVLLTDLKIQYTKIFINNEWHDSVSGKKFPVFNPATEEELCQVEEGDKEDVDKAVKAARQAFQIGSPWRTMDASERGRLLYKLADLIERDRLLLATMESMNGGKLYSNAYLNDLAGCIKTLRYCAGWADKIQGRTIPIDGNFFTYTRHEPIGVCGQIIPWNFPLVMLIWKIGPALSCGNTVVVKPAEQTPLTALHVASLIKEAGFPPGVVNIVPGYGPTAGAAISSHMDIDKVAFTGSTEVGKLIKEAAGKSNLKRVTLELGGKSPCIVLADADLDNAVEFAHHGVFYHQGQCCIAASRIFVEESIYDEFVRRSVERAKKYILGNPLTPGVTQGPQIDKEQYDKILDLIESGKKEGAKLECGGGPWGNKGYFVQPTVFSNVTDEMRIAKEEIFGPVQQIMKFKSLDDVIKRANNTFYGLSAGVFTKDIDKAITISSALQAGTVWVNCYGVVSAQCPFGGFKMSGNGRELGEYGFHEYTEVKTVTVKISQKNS
Structure (SMILES),"activity, negative = inhibition",Potency
O=c1c2ccccc2nc(-c2ccccc2)n1-c1ccccn1,-7.99% (inactive),–
CCCCC/C=C\C/C=C\C/C=C\C/C=C\CCCCCC(=O)NCCO,–,inactive and 14.1 µM (active)
N[C@H](C(=O)O)c1cc(=O)[nH]o1,-6.24% (inactive),–
CCc1nnc(NS(=O)(=O)c2ccc(N=Cc3c(O)n(-c4ccccc4)c(=O)[nH]c3=O)cc2)s1,-1.28% (inactive),–
CC(C)CCC1(CCN)C(=O)NC(=O)NC1=O,0.154% [at 13.5 µM] (inactive),–
O=C(c1cc(S(=O)(=O)N2CCOCC2)ccc1F)N1CCC2(CC1)OCCO2,-0.0979% (inactive),–
CCCCC/C=C\C/C=C\C/C=C\C=C\[C@H](CCCC(=O)O)OO,–,inactive
C[C@@]12CC[C@H]3[C@@H](CC[C@]4(O)C[C@H](O)CC[C@@]34C=O)[C@]1(O)CC[C@@H]2C1=CC(=O)OC1,5.61% [at 20.9 µM] (inactive),–
COc1ccc2c3c1OC1CC(O)C=C[C@@]31CCN(C)C2 (stereo partly drawn),-2.76% (inactive),–
COc1ccc(CCn2c(O)c(C=NCCCn3ccnc3)c(=O)[nH]c2=O)cc1OC,6.68% (inactive),–
Cc1ccccc1N1C(=O)NC(=O)/C(=C\c2cc(C)n(C)c2C)C1=O,-4.17% (inactive),–
COc1ccc(C(=O)CC2C(=O)N(C)C(=O)N(C)C2=O)cc1,–,17.8 µM (active)
CC(Cc1cccs1)NCc1ccc(Cl)cc1 (stereo not drawn),9.87% (inactive),–
C[C@@]1([C@@H](NP(=O)(c2ccccc2)c2ccccc2)c2ccccc2)C[C@H]1CCO,–,inactive
c1csc(CN2CC3(CCNCC3)C2)n1,0.181% (inactive),–
Cc1cc(C=C2C(=O)NC(=O)NC2=O)c(C)n1-c1ccncc1,–,14.1 µM (active)
O=C(COC(=O)Cc1ccccc1)Nc1ccc(F)cc1,8.73% (inactive),–
CN1[C@@H]2CC[C@H]1CC(OC(=O)c1cc(Cl)cc(Cl)c1)C2 (stereo partly drawn),4.67% (inactive),–
O=NO,–,inactive and 11.2 µM (active)
CC(C)N(CC#CCC1(O)c2ccccc2-c2ccccc21)C(C)C,3.69% (inactive),–
CSC1=NP(=S)(SC)N(C)c2nc3n(c21)CCC3 (stereo not drawn),-5.63% (inactive),–
CN(C)P(=S)(Nc1ccccc1)C(Cl)(Cl)Cl (stereo not drawn),-9.21% (inactive),–
Cc1nc2nc(C)c(CCC(=O)N3CCC4(CC3)OCCO4)c(C)n2n1,3.72% (inactive),–
CCCCN1C2CCC1CC(OC(c1ccc(F)cc1)c1ccc(F)cc1)C2 (stereo not drawn),4.41% (inactive),–
Cc1ccc(-n2c(C)cc(/C=C3\C(=O)NC(=O)N(C)C3=O)c2C)cc1C,–,17.8 µM (active)
CN1C2CC3CC1C(O3)C2O (stereo not drawn),-0.978% (inactive),–
Cc1ccc(-n2c(-c3ccc([N+](=O)[O-])cc3)nc3ccccc3c2=O)cc1,–,7.51 µM (active)

Structure (SMILES),"activity, negative = inhibition",Potency
CCNc1nc2[nH]c(=O)c3c(c2s1)OC(N)=C(C#N)C3c1cccs1 (stereo not drawn),-7.74% (inactive),–
CN1C2C=C(N(C(=O)c3ccc(Cl)cc3)c3ccccc3)CC1CC2 (stereo not drawn),6.47% (inactive),–
c1ccc(CCCCN2CCC(c3ccccc3)CC2)cc1,–,inactive
O=C1NC(=O)N(c2ccccc2)C(=O)/C1=C/c1ccc([N+](=O)[O-])s1,–,22.4 µM (active)
O=C(Nc1cccc2ccccc12)N1CCC2(CC1)OCCO2,-5.72% (inactive),–
CCN1CCN(C(=O)Cc2coc3cc(C)cc(C)c23)CC1,3.22% (inactive),–
O=C(CN1CCCCC1)Nc1ccc(Br)cc1C(=O)c1ccccc1Cl,-1.86% (inactive),–
CC1=CC(=O)C2=C(C)C[C@H](O)[C@H]3[C@H](C)C(=O)O[C@@H]3C12 (stereo partly drawn),-0.9% (inactive),–
COc1cc(-n2c(=S)[nH]c3ccc(C)cc3c2=O)c(Cl)cc1Cl,-5.27% (inactive),–
C=CCN(CC=C)C(=O)Nc1ccc(OCC)cc1,2.89% (inactive),–
CN(C)C(=O)NC(O)C(Cl)(Cl)Cl (stereo not drawn),10.9% (inactive),–
N#CCCCl,–,inactive
COC1CC(OC2CC[C@@]3(C=O)C4CC[C@]5(C)C(C6=CC(=O)OC6)CC[C@@]5(O)C4CC[C@]3(O)C2)OC(C)C1O (stereo partly drawn),9.5% (inactive),–
O=C(Nc1cccc(OC(=O)N2CCCCC2)c1)N1CCOCC1,0.604% (inactive),–
CC(C)c1ccc(O)c(CN2CCN(c3ccccc3)CC2)c1,–,2 µM (active)
N#Cc1ccc(Cn2cc(C(=O)c3ccco3)c3ccccc32)cc1,-2.02% (inactive),–
CCN1CCN(c2ccc([N+](=O)[O-])cc2C#N)CC1,5.93% (inactive),–
Nc1ccc(C(=O)N/N=C2/CN3CCC2CC3)cc1,-2.99% (inactive),–
COP(=O)(NS(=O)(=O)c1ccccc1)OC,10.1% (inactive),–
C[C@@]12CC[C@H](O)C[C@@H]1CC[C@@H]1[C@@H]2CC[C@@]2(C)[C@@H](C3=CC(=O)OC3)[C@H](O)C[C@]12O,23.8% [at 13.5 µM] (inactive),–
CC(=O)O[C@H]1CC[C@@]2(C)[C@@H](CC[C@H]3[C@H]2CC(=O)[C@]2(C)[C@@H]3C[C@@H](N3CC3)[C@H]2C(C)=O)C1,6.14% [at 13.5 µM] (inactive),–
COc1ccccc1N=Nc1c(O)[nH]c(=S)[nH]c1=O,-12% (inactive),–
Fc1ccc(N2CCN(Cc3ccc4c(c3)OCO4)CC2)cc1,-1.2% (inactive),–
NCCc1ccc(S(=O)(=O)F)cc1,4.17% (inactive),–
CCOP(=O)(OCC)C(NC(=O)c1ccc(C)cc1)C(Cl)(Cl)Cl (stereo not drawn),0.637% (inactive),–
C[C@]12CC[C@@H]3C(=CCc4cc(O)ccc43)[C@@H]1CCC2=O,–,0.501 µM (active)
